Laboratory results taken from PubChem BioAssay (NCI).
Compounds without any hit were thinned out: in the full panel of roughly 79,000, 15% have a hit. Active and inactive are the calls of the source. Rule as the data show it: active = growth inhibition above about 70%; inactive = the rest.

Assays:
[1] = NCI Yeast Anticancer Drug Screen. Data for the rad52 strain (AID 147);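 also: 0% = growth of vehicle-treated control cultures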; conditions: S. cerevisiae rad52 mutant growth inhibition, stronger effect = higher value
Outline: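 Measured: yeast growth inhibition. System: strain with a defined DNA damage repair alteration. Reference: vehicle-treated control cultures.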

[2] = NCI Yeast Anticancer Drug Screen. Data for the wt1 strain (AID 149);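 also: 0% = growth of vehicle-treated wt1 cultures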; conditions: S. cerevisiae wt1 strain (SPY 50644) growth inhibition, stronger effect = higher value
Outline: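 The wt1 strain was treated with compounds, and growth was compared with vehicle-treated cultures to give inhibition.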

[3] = NCI Yeast Anticancer Drug Screen. Data for the rad50EPP+ strain (AID 151);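 also: 0% = growth of vehicle-treated control cultures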; conditions: S. cerevisiae rad50 mutant strain, stronger effect = higher value
Outline: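 One strain with a rad50 alteration (rad50EPP+) was compound-treated, its growth then compared to that of vehicle controls.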

[4] = NCI Yeast Anticancer Drug Screen. Data for the mgt1 strain (AID 153); conditions: S. cerevisiae mgt1 mutant growth inhibition, stronger effect = higher value
Outline: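 After exposure of the mgt1 yeast mutant to compound, growth was measured and reported as inhibition compared with vehicle controls.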

[5] = NCI Yeast Anticancer Drug Screen. Data for the rad50 strain (AID 155);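 also: 0% = growth of vehicle-only cultures of the same strain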; conditions: S. cerevisiae rad50 strain growth inhibition, stronger effect = higher value
Outline: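 Cells are treated with compound, grown, and their growth is then scored against vehicle-only cultures of the same repair-deficient yeast strain.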

[6] = NCI Yeast Anticancer Drug Screen. Data for the mec2-1 strain (AID 157); conditions: S. cerevisiae mec2-1 strain, stronger effect = higher value
Outline: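 Test agents were screened against the mec2-1 yeast strain, with defined DNA repair or cell cycle alteration. Growth was scored as inhibition against vehicle-only controls.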

[7] = NCI Yeast Anticancer Drug Screen. Data for the rad14 strain (AID 159);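 also: 0% = growth of vehicle-treated control cultures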; conditions: S. cerevisiae rad14 strain growth inhibition, stronger effect = higher value
Outline: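 Readout: yeast growth inhibition, referenced to vehicle-only cultures. Strain bears a defined alteration in DNA damage repair.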

[8] = NCI Yeast Anticancer Drug Screen. Data for the sgs1 mgt1 strain (AID 161);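 also: 0% = growth of cultures given vehicle only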; conditions: S. cerevisiae sgs1 mgt1 strain, stronger effect = higher value
Outline: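 Test agents were incubated with a DNA-repair-mutant yeast strain. Growth was then read and compared against vehicle-treated controls.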

[9] = NCI Yeast Anticancer Drug Screen. Data for the CLN2oe strain (AID 163);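 also: 0% = growth of vehicle-only control cultures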; conditions: S. cerevisiae CLN2oe strain, stronger effect = higher value
Outline: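 Here, growth inhibition in a cell-cycle-altered yeast strain after compound exposure was quantified against vehicle control growth.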

[10] = NCI Yeast Anticancer Drug Screen. Data for the cln2 rad14 strain (AID 165);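 also: 0% = growth equal to vehicle treated cultures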; conditions: S. cerevisiae cln2 rad14 strain, stronger effect = higher value
Outline: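 Growth of compound-exposed yeast (cln2 rad14 genotype) measured and expressed as inhibition relative to vehicle.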

[11] = NCI Yeast Anticancer Drug Screen. Data for the bub3 strain (AID 167); conditions: S. cerevisiae bub3 mutant strain, stronger effect = higher value
Outline: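 Part of a panel of yeast mutants defective in DNA damage repair or cell cycle regulation. Each strain is grown with compound, and inhibition is calculated relative to solvent-treated cultures.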

[12] = NCI Yeast Anticancer Drug Screen. Data for the wt2 strain (AID 169);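 also: 0% = growth of vehicle-treated yeast cultures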; conditions: S. cerevisiae wt2 strain growth inhibition, stronger effect = higher value
Outline: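 Genetically defined yeast strains from a DNA-repair/cell-cycle panel were used. Compound-exposed yeast growth was measured, and the inhibition was calculated relative to vehicle treatment.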

[13] = NCI Yeast Anticancer Drug Screen. Data for the sgs1 strain (AID 173);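 also: 0% = growth of vehicle-only control cultures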; conditions: S. cerevisiae sgs1 mutant, stronger effect = higher value
Outline: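 Relative growth inhibition, referenced to vehicle, was determined in a yeast strain with a defined alteration affecting DNA damage repair or cell cycle control after compound exposure.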

[14] = NCI Yeast Anticancer Drug Screen. Data for the mlh1 rad18 strain (AID 175); conditions: S. cerevisiae mlh1 rad18 strain growth inhibition, stronger effect = higher value
Outline: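 In this whole-cell yeast screen, a strain with altered DNA damage repair is challenged with compound, and its growth is measured against matched vehicle-treated controls.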

[15] = NCI Yeast Anticancer Drug Screen. Data for the rad18 strain (AID 177); conditions: S. cerevisiae rad18 mutant growth inhibition, stronger effect = higher value
Outline: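 Screen uses a yeast strain with a defined lesion in DNA damage repair; compound effect is read as loss of growth compared to untreated vehicle cultures.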

[16] = NCI Yeast Anticancer Drug Screen. Data for the mlh1 strain (AID 171);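 also: 0% = growth of vehicle-treated control cultures of the same strain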; conditions: S. cerevisiae mlh1 strain growth inhibition, stronger effect = higher value
Outline: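 Here the genetically defined yeast mutant is grown with each compound, and the extent to which its growth falls below that of vehicle-exposed cells is reported.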

[17] = at 5.0 µM (retest, dose inferred, filed as 0.5)
[18] = at 50.0 µM (retest, dose inferred, filed as 5.0)

Measured: growth inhibition

COC(=O)C1(C)CCc2c(ccc3ccccc23)C1=O (stereo not drawn)
active: [11]; [18] 78% | [11]; at 50.0 µM 81% | [11]; at 100.0 µM 75% | [12]; at 100.0 µM 80%
inactive: [1]; at 1.2 µM -1% | [1]; at 3.7 µM 4% | [1]; at 11.0 µM 12% | [1]; at 33.0 µM 4% | [1]; at 100.0 µM 44% | [2]; at 1.2 µM 0% | [2]; at 3.7 µM -2% | [2]; at 11.0 µM -3% | [2]; at 33.0 µM -2% | [2]; at 100.0 µM -13% | [3]; at 1.2 µM -1% | [3]; at 3.7 µM 13% | [3]; at 11.0 µM 28% | [3]; at 33.0 µM 23% | [3]; at 100.0 µM 49% | [4]; at 1.2 µM -1% | [4]; at 3.7 µM 0% | [4]; at 11.0 µM -1% | [4]; at 33.0 µM -2% | [4]; at 100.0 µM 30% | [5]; at 1.2 µM -1% | [5]; at 3.7 µM 6% | [5]; [17] -13% | [5]; at 11.0 µM 13% | [5]; at 33.0 µM -87% | [5]; [18] 29% | [5]; at 50.0 µM 39.9% | [5]; at 100.0 µM 42% | [6]; at 1.2 µM 1% | [6]; at 3.7 µM -1% | [6]; [17] -14% | [6]; at 11.0 µM -2% | [6]; at 33.0 µM 0% | [6]; [18] -17% | [6]; at 50.0 µM 27.1% | [6]; at 100.0 µM 13% | [7]; at 1.2 µM -1% | [7]; at 3.7 µM 4% | [7]; at 11.0 µM 12% | [7]; at 33.0 µM 14% | [7]; at 100.0 µM 19% | [8]; [17] -5% | [8]; [18] 47% | [8]; at 50.0 µM 64.3% | [9]; at 1.2 µM -4% | [9]; at 3.7 µM 4% | [9]; at 11.0 µM 6% | [9]; at 33.0 µM 11% | [9]; at 100.0 µM 15% | [10]; [17] -10% | [10]; [18] 12% | [10]; at 50.0 µM 1.75% | [11]; at 1.2 µM 37% | [11]; at 3.7 µM 49% | [11]; [17] 40% | [11]; at 11.0 µM 57% | [11]; at 33.0 µM 65% | [12]; at 1.2 µM -5% | [12]; at 3.7 µM -2% | [12]; at 11.0 µM 9% | [12]; at 33.0 µM -5% | [13]; at 1.2 µM -14% | [13]; at 3.7 µM 3% | [13]; at 11.0 µM 16% | [13]; at 33.0 µM 34% | [13]; at 100.0 µM 67% | [14]; [17] -11% | [14]; [18] 57% | [14]; at 50.0 µM 26.5% | [15]; at 1.2 µM -5% | [15]; at 3.7 µM 6% | [15]; at 11.0 µM 10% | [15]; at 33.0 µM 7% | [15]; at 100.0 µM 53%

O=C1Nc2ccc(Br)cc2C1=Nc1ccc2c(c1)OCO2
inactive: [1]; at 1.2 µM 10% | [1]; at 3.7 µM 8% | [1]; at 11.0 µM 3% | [1]; at 33.0 µM 10% | [1]; at 100.0 µM 2% | [2]; at 1.2 µM -12% | [2]; at 3.7 µM -3% | [2]; at 11.0 µM -12% | [2]; at 33.0 µM -12% | [2]; at 100.0 µM 2% | [3]; at 1.2 µM -34% | [3]; at 3.7 µM -37% | [3]; at 11.0 µM -45% | [3]; at 33.0 µM -35% | [3]; at 100.0 µM -48% | [4]; at 1.2 µM -9% | [4]; at 3.7 µM -32% | [4]; at 11.0 µM -15% | [4]; at 33.0 µM -15% | [4]; at 100.0 µM -30% | [5]; at 1.2 µM -29% | [5]; at 3.7 µM -26% | [5]; [17] 47% | [5]; at 11.0 µM -27% | [5]; at 33.0 µM -27% | [5]; [18] 60% | [5]; at 50.0 µM -9.9% | [5]; at 100.0 µM -10% | [6]; at 1.2 µM -59% | [6]; at 3.7 µM -27% | [6]; [17] 41% | [6]; at 11.0 µM -54% | [6]; at 33.0 µM -58% | [6]; [18] 56% | [6]; at 50.0 µM -5.95% | [6]; at 100.0 µM -40% | [7]; at 1.2 µM -38% | [7]; at 3.7 µM -29% | [7]; at 11.0 µM -32% | [7]; at 33.0 µM -21% | [7]; at 100.0 µM -33% | [8]; [17] -12% | [8]; [18] 8% | [8]; at 50.0 µM 9.4% | [9]; at 1.2 µM 13% | [9]; at 3.7 µM 15% | [9]; at 11.0 µM 16% | [9]; at 33.0 µM 17% | [9]; at 100.0 µM 21% | [10]; [17] 32% | [10]; [18] 26% | [10]; at 50.0 µM 7.55% | [12]; at 1.2 µM 0% | [12]; at 3.7 µM -21% | [12]; at 11.0 µM -22% | [12]; at 33.0 µM -34% | [12]; at 100.0 µM -27% | [16]; at 1.2 µM -8% | [16]; at 3.7 µM -13% | [16]; at 11.0 µM -24% | [16]; at 33.0 µM -30% | [16]; at 100.0 µM -27% | [13]; at 1.2 µM -31% | [13]; at 3.7 µM -21% | [13]; at 11.0 µM -30% | [13]; at 33.0 µM -37% | [13]; at 100.0 µM -27% | [14]; [17] 33% | [14]; [18] 54% | [14]; at 50.0 µM 6.7% | [15]; at 1.2 µM -36% | [15]; at 3.7 µM -34% | [15]; at 11.0 µM -42% | [15]; at 33.0 µM -44% | [15]; at 100.0 µM -29%
